Sampled rows, rich in hits. Any-hit rate of the full collection: about 4.7%.
MPTP inh = mitochondrial permeability transition pore inhibitors, primary screen, biochemical, isolated mouse mitochondria, absorbance; Ca2+ swelling absorbance, 30 min; inhibition, % at 10 µM; hit rate 1.4% among 360,000;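 active = inhibition of 50% or more, scaled per plate between neutral and stimulator controls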;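 note: 0% = DMSO wells given calcium and 100% = 1 mM EGTA wells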
ADAM10 inh = human ADAM10 inhibitors, primary screen, biochemical, QFRET, HTS | recombinant ADAM10, EDANS/DABCYL FRET peptide cleavage, 3 h | inhibition, % at 7 µM | hit rate 0.62% among 370,000 | AID 720582, 2013;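 active = inhibition above a per-campaign cutoff equal to the mean of compounds falling between control-based bounds plus 3 SD, cut at about 20% in these data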;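 note: 0% = DMSO wells while the 100% control is not disclosed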
Target sequence (O14672 214-748 limits assumed): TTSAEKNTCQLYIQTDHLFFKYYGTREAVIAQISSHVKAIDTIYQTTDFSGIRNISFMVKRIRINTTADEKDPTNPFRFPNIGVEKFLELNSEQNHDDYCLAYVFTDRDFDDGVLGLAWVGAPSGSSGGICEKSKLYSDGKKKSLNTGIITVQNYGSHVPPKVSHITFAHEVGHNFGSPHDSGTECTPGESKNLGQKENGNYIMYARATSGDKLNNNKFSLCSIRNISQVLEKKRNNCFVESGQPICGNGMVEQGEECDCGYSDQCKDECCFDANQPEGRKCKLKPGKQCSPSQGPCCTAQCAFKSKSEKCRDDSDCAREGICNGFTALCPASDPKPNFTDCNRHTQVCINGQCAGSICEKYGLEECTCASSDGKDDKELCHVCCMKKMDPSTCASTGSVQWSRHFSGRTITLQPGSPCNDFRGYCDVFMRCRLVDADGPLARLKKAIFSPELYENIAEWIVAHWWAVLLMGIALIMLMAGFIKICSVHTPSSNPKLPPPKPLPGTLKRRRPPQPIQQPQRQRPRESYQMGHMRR
proKLK7 act = proKLK7 zymogen activators, primary screen, biochemical, fluorescence intensity. Kallikrein-7 (Homo sapiens), P49862. purified proKLK7, EDANS-DABCYL substrate fluorescence; 100% is mature enzyme control, 0% vehicle. activation, % at 7 µM. hit rate 0.9% among 370,000. AID 652039, 2013;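 active = activation above the mean of all tested compounds plus 3 SD, computed per campaign excluding outliers beyond control limits, cut at about 13% in these data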
ADAM17 inh = ADAM17 inhibitors, primary screen, biochemical, QFRET. Disintegrin and metalloproteinase domain-containing protein 17 (Homo sapiens), P78536. recombinant ADAM17, EDANS/DABCYL FRET peptide cleavage. inhibition, % at 6.95 µM. hit rate 0.83% among 370,000;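 active = inhibition above the mean of compounds lying between control limits plus 3 SD, set per campaign, cut at about 8.5% in these data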;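 note: 0% = DMSO-only wells as the low control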
Pemphigus Ab inh = inhibitors of pemphigus antibody binding to DSG3, primary screen, biochemical, bead-based, flow cytometry, scFv-GFP. Desmoglein-3 (Homo sapiens), P32926. DSG3-coupled beads, scFv-anti-DSG3-GFP binding; stronger effect = lower value. binding (percent of control), % at 10 µM. hit rate 0.48% among 310,000. AID 588358, 2011;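 active = binding more than 3 SD below its plate's average and above zero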
rCAG binder = binders of r(CAG) RNA repeats, primary screen, biochemical, fluorescence | r(CAG) RNA repeat, TO-PRO-1 dye displacement fluorescence | inhibition, % at 3 µM | hit rate 1.3% among 370,000;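 active = inhibition above the plate cutoff, the mean of all test compounds on that plate plus 3 SD, cut at about 35% in these data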;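 note: 0% = DMSO alone and 100% = 100 µM mitoxantrone as full dye displacement; higher means more dye released from RNA so lower well fluorescence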
rCAG binder conf = small molecules binding CAG repeat RNA – biochemical, fluorescence, confirmation; shares compounds with rCAG binder; hit rate 70% among 4,300; r(CAG) RNA repeat, TO-PRO-1 dye displacement fluorescence; inhibition, % at 3 µM;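 active = inhibition above a per-plate cutoff, the mean inhibition of sample wells plus 3 SD, cut at about 35% in these data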;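 note: loss of TO-PRO-1 fluorescence as compound displaces dye from 1x1 AA loop RNA; 0% = DMSO only wells and 100% = 100 µM mitoxantrone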
DNA CAG counter = displacement of TO-PRO-1 from CAG DNA duplex, counter-screen for rCAG RNA repeat binder project, biochemical, fluorescence, TO-PRO-1 dye, d(CAG) DNA oligo. AID 652068, 2013. hit rate 94% among 4,300. inhibition, % at 3 µM. d(CAG) DNA oligo TO-PRO-1 dye displacement. shares compounds with rCAG binder;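 active = inhibition above its plate's cutoff, the mean test-well inhibition plus 3 SD, cut at about 4.8% in these data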;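 note: 0% = DNA dye mix with DMSO and 100% = 100 µM mitoxantrone; hits displace the dye from DNA and so lower well fluorescence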
dCAG dye DR = inhibitors of DNA CAG/GTC TO-PRO-1 complex, dose response, counter-screen for rCAG RNA repeat binder project, biochemical, fluorescence, TO-PRO-1 dye | shares compounds with rCAG binder | hit rate 20% among 250 | AID 686960, 2013 | DNA CAG/GTC duplex TO-PRO-1 dye displacement fluorescence | IC50, µM; in the data active = IC50 below about 10 µM
An asterisk follows results filed as active; i = inactive; nt = no result given.

SMILES	MPTP inh	ADAM10 inh	proKLK7 act	ADAM17 inh	Pemphigus Ab inh	rCAG binder	rCAG binder conf	DNA CAG counter	others
CC(=O)c1cc2c(cc1NS(=O)(=O)c1ccccc1C)OCO2	nt	-7.3	0.3	-2.6	nt	0.1	nt	nt
OC(c1ccc(F)cc1)c1nc(-c2ccc(Cl)cc2)cs1 (centres undefined)	2.7	17.7	-0.4	7.2	nt	2.0	nt	nt
COc1ccc(-c2nnc(Nc3ccc(S(=O)(=O)Nc4nccs4)cc3)c3ccccc23)cc1	-2.6	-13.2	-0.2	-6.4	93.6	35.0*	49.7*	19.0*
CCN(CC)CC#CCC(O)(c1ccccc1)c1ccccc1	0.9	1.0	-0.3	1.5	111.3	-11.1	nt	nt
O=C(/C=C/c1ccco1)Nc1ccc2nn(-c3ccccc3)nc2c1	4.7	-46.0	-2.3	-13.6	111.5	39.9*	18.9	12.8*
CCN(c1ccccc1C)S(=O)(=O)c1nnc(NC(=O)c2ccco2)s1	1.0	-7.3	0.1	-1.0	96.2	41.0*	26.4	6.9*
CC(C)CNc1cc(Cl)c(S(=O)(=O)NCC(C)C)cc1C(=O)O	-0.1	-6.5	-0.1	-7.4	97.3	37.4*	18.7	1.1
COC(=O)c1cccc(Nc2cc(C)n(-c3cccc(C(=O)OC)c3)c(=O)c2)c1	nt	-8.2	0.1	0.4	nt	3.5	nt	nt
COc1cc(C(=O)C(=O)N2CCC(Cc3ccccc3)CC2)cc2ccccc12	-1.1	-2.2	-2.6	-1.6	nt	6.4	nt	nt
O=S(=O)(Nc1ccc(Br)cc1)c1cccc2cccnc12	1.1	3.4	-0.3	2.8	95.9	1.4	nt	nt
COc1ccccc1-c1noc2c1C(=O)N(Cc1cn(C3CCCC3)nn1)CC2	-1.2	0.3	0.3	-0.3	nt	2.5	nt	nt
COc1ccc2c(c1)C(NC(=O)C(F)(F)F)CC21CCCCC1 (centres undefined)	nt	4.0	0.2	-1.0	nt	5.5	nt	nt
O=C(O)C/C(=C\c1ccc(N2CCOCC2)c([N+](=O)[O-])c1)c1nc2ccccc2s1	1.5	7.8	0.7	5.3	92.7	45.4*	41.0*	15.8*
Cc1ccccc1-c1cc2nc(Nc3ccc(F)cc3)n(C)c(=O)c2s1	2.6	7.4	-1.3	5.4	nt	6.3	nt	nt
COc1cc(NS(=O)(=O)c2ccc(NS(=O)(=O)c3ccccc3)cc2)nc(OC)n1	-0.7	4.2	0.9	-0.3	104.5	-0.2	nt	nt
Cc1cccc(C)c1-n1c(SCC(=O)Nc2ccc(C(=O)O)cc2)nnc1-c1cccc(S(=O)(=O)N(C)C)c1	-0.8	1.4	0.3	1.5	104.3	38.0*	29.4	3.6
CC(C)(C)c1ccc2cc(F)cc(F)c2n1	0.2	-2.2	-0.2	-3.1	nt	2.5	nt	nt
CCOC(=O)[C@]12CCCC=C1N(CCCOC)C(=O)[C@@H]2CC(=O)N1CCN(C(=O)c2ccco2)CC1	nt	-11.3	0.2	-4.7	nt	0.3	nt	nt
Fc1ccc(-c2nc3ccc(Br)cn3c2Cc2cccc(Cl)c2)cc1	0.7	-2.6	-3.7	-2.5	nt	10.2	nt	nt
CC(C)(O)C(=O)NNC(=S)Nc1cccc(C(F)(F)F)c1	-2.5	1.4	-0.1	-0.6	101.6	2.2	nt	nt
Oc1ccc2ccccc2c1C=Nn1c(-c2n[nH]c3c2CCC3)n[nH]c1=S	nt	-29.0	-0.4	-4.6	nt	71.5*	60.2*	22.0*
O=C(C(=O)N1CCC(CNS(=O)(=O)c2cc(C(F)(F)F)cc(C(F)(F)F)c2)CC1)c1cccs1	nt	-9.9	-0.6	-1.9	nt	-0.3	nt	nt
CC(NC(=O)C1CCN(C(=O)Nc2ccccc2)CC1)c1ccccc1 (centres undefined)	2.0	-10.3	0.0	-5.6	102.0	-2.3	nt	nt
O=C(CCN1C(=O)/C(=C\c2ccco2)SC1=S)Nc1ccc(C(=O)O)c(O)c1	-2.3	0.1	-0.2	-3.7	104.7	86.4*	78.7*	37.0*
CC(C)c1ccc(C2c3[nH]c4ccccc4c3C[C@H]3C(=O)N(c4ccccc4C(=O)N4CCC(C(=O)O)CC4)C(=O)N23)cc1 (some centres undefined)	3.4	-4.5	1.6	0.0	nt	42.0*	61.4*	21.4*
SMILES	MPTP inh	ADAM10 inh	proKLK7 act	ADAM17 inh	Pemphigus Ab inh	rCAG binder	rCAG binder conf	DNA CAG counter	others
COc1ccccc1/C=C1\SC(=S)N(NS(=O)(=O)c2ccc(C)cc2)C1=O	4.4	-2.2	0.2	-2.8	94.3	77.9*	68.9*	33.2*
CCN(c1cc(C)cc(C)c1)S(=O)(=O)c1nnc(NC(=O)c2ccco2)s1	0.9	-0.9	-0.1	-8.4	nt	38.6*	38.1*	10.5*
O=C(O)c1cnn(-c2nc(-c3ccc(Cl)c(Cl)c3)cs2)c1C(F)(F)F	1.7	-50.8	0.2	-15.8	98.9	64.1*	44.4*	9.5*
O=[N+]([O-])c1ccc(CP(=O)(c2ccccc2)c2ccccc2)cc1	0.6	5.9	0.1	-4.0	132.4	-6.0	nt	nt
COC(=O)c1cc2c(c3c4cc(C)ccc4n(S(=O)(=O)c4ccc(C)cc4)c13)C(=O)N(Cc1ccc(N(C)C)cc1)C2	nt	-3.6	-0.8	-2.6	nt	14.5	nt	nt
Cn1c(=O)c2cc(NC(=O)CCc3cccnc3)ccc2n1Cc1cccc(C(F)(F)F)c1	-0.2	i	5.5	-443.6	nt	-1.3	nt	nt
CN(c1cccnc1)c1ccc(NC(=O)Cc2c[nH]c3ccccc23)cc1Br	nt	-28.0	-1.8	-10.2	nt	12.2	nt	nt
COc1cc(CN2CCN(C(=O)c3ccccc3F)CC2)cc(OC)c1OC	0.7	-0.9	0.2	-0.7	112.4	11.7	nt	nt
C/C(=N/Nc1ccc(C(=O)O)cc1)c1ccc2c(c1)Nc1ccccc1S2	0.1	-62.3	4.2	-10.8	86.3	45.1*	81.0*	40.9*
COc1ccc(C=Nn2c(-c3n[nH]c4c3CCC4)n[nH]c2=S)cc1OCc1ccccc1	nt	-2.2	-1.3	3.2	nt	48.7*	45.1*	17.4*
CCc1ccc(NC(=S)N(Cc2ccc(Cl)cc2)Cc2ccc(C(=O)O)cc2)cc1	-1.2	-3.1	-0.6	2.5	98.1	68.5*	61.5*	23.3*
CCCCCCCCN1C(=O)[C@@H](CC(=O)NCC2CCCCC2)C[C@@]2(C(=O)OC)C1=C[C@H](C1CCCC1)O[C@@H]2C	nt	3.3	-0.6	-1.2	nt	0.9	nt	nt

High-throughput results: PubChem, several laboratories
